Measured values: PubChem BioAssay (NCI)
About 83,000 compounds went through this panel and 20% of them were active in at least one assay; those are over-represented in the sample as a whole.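 Interpretation: 100, growth as untreated; towards 0, rising growth inhibition; 0, no net growth; 0 to -100, cell death. Compounds scoring below 10 were considered active.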 The source made the active and inactive calls.

Tests used:
Test in all cases: NCI-60 one-dose screen, 48 h (100 = growth as untreated, 0 = no growth, -100 = all killed)
Settings in all cases: 10 µM unless noted
[1] = test system: NCI-H23 lung
[2] = test system: NCI-H226 lung
[3] = test system: NCI-H322M lung
[4] = test system: HOP-62 NSCLC
[5] = test system: NCI-H460 lung
[6] = test system: HOP-92 NSCLC
[7] = test system: NCI-H522 lung
[8] = test system: A549/ATCC NSCLC
[9] = test system: 786-0 renal
[10] = test system: COLO 205 colon
[11] = test system: DU-145 prostate
[12] = test system: K-562 leukemia
[13] = test system: MALME-3M melanoma
[14] = test system: MDA-MB-231 breast
[15] = test system: RXF 393 renal
[16] = test system: SF-268 CNS
[17] = test system: SF-295 CNS
[18] = test system: SF-539 CNS
[19] = test system: UACC-257 melanoma
[20] = test system: M14 melanoma

Measured: growth

C#COc1cccc(Nc2ncnc3cc(NC(=O)[C@@H](C)Cl)ccc23)c1
active: [4] 7.46% [6.25 µM] | [5] 6.36% [6.25 µM] | [7] -34.7% [6.25 µM] | [8] 6.69% [6.25 µM] | [10] 3.72% [6.25 µM] | [12] 7.85% [6.25 µM] | [15] 7.55% [6.25 µM] | [17] 7.32% [6.25 µM] | [18] -5.67% [6.25 µM]
inactive: [1] 22.8% [6.25 µM] | [2] 41.4% [6.25 µM] | [3] 38.9% [6.25 µM] | [6] 57.5% [6.25 µM] | [9] 17% [6.25 µM] | [11] 13% [6.25 µM] | [13] 38.2% [6.25 µM] | [14] 24.5% [6.25 µM] | [16] 21.6% [6.25 µM] | [19] 36.9% [6.25 µM] | [20] 10.4% [6.25 µM]

Oc1c(CN2CCOCC2)cc(COCc2ccccc2)c2cccnc12
active: [7] 4.41% | [18] 4.65% | [19] -9.19%
inactive: [1] 39.1% | [2] 43.4% | [3] 14.7% | [4] 10.7% | [5] 16.1% | [6] 62.4% | [8] 26.5% | [9] 32.6% | [10] 62.8% | [11] 38% | [12] 14.8% | [13] 21.2% | [14] 43.1% | [15] 58.5% | [16] 23.7% | [17] 30.8% | [20] 12%

O=C1/C(=C/c2ccc(O)c(O)c2)COc2ccc(-c3ccccc3)cc21
active: [6] 1.73% | [7] -67.2% | [10] 5.4% | [18] 9.83%
inactive: [1] 35.8% | [2] 36.2% | [3] 54.8% | [4] 77.5% | [5] 13.7% | [8] 31.8% | [9] 24.8% | [11] 26.5% | [12] 15.3% | [13] 41.2% | [14] 12.9% | [15] 16.5% | [16] 49.4% | [17] 42.5% | [19] 30.4% | [20] 45.9%

CSC1=Nc2c(c(C)c(-c3ccccc3)n2CCCC(=O)O)C2=NC(=O)C[C@H](C)N12
inactive: [1] 105% | [2] 110% | [3] 102% | [4] 89.7% | [5] 102% | [6] 94.3% | [7] 93% | [8] 101% | [9] 102% | [10] 119% | [11] 115% | [12] 101% | [13] 102% | [14] 138% | [15] 106% | [16] 110% | [17] 106% | [18] 85.5% | [19] 108% | [20] 102%

CN1CCN(CCOc2ccc(-c3cnc4c(-c5ccc(F)cc5)cnn4c3)cc2)CC1
inactive: [1] 67% | [2] 104% | [3] 75% | [4] 72.6% | [6] 54.9% | [7] 64.1% | [8] 27.3% | [9] 60.3% | [11] 42.2% | [13] 53.5% | [14] 55.1% | [15] 48.8% | [16] 56.9% | [17] 81% | [18] 49.5% | [19] 28.4%
active: [5] -1.23% | [10] -51.7% | [12] -6.74% | [20] -29.8%

CCO/C=N/C1=C(C#N)C(c2ccc(F)cc2)c2sc3c(F)cccc3c2O1 (stereo not given)
inactive: [1] 61.2% | [2] 67.8% | [3] 65.4% | [4] 50.9% | [5] 16.3% | [6] 58.8% | [8] 40.6% | [9] 35.2% | [10] 78.3% | [11] 62.4% | [12] 23.5% | [13] 57.6% | [14] 51% | [15] 33.3% | [16] 50.3% | [17] 22% | [18] 28.9% | [19] 60.2% | [20] 29.8%
active: [7] -22%

O=C1Nc2ccccc2/C1=C\c1c[nH]c2ccc(Br)cc12
inactive: [1] 77.4% | [2] 34.9% | [3] 64.2% | [4] 56.5% | [5] 80.8% | [6] 64.6% | [7] 35.8% | [8] 73.5% | [9] 109% | [10] 57.5% | [11] 89.7% | [12] 74.2% | [13] 89.8% | [14] 67% | [15] 25.4% | [16] 62.2% | [17] 109% | [18] 83.1% | [19] 80.1% | [20] 84.5%

CC(C)(C)n1cc(-c2ccnc(NCCCNS(=O)(=O)c3ccc(C(F)(F)F)cc3)c2)c(-c2cccc(F)c2)n1
inactive: [1] 82% | [2] 91.1% | [3] 103% | [4] 92.7% | [5] 76.7% | [6] 90.1% | [7] 73.7% | [8] 64.1% | [9] 88.3% | [10] 76.9% | [11] 92.6% | [12] 30.9% | [13] 105% | [14] 93.8% | [15] 92.2% | [16] 87.2% | [17] 94.7% | [18] 74.1% | [19] 94.4% | [20] 81.2%

COc1ccc(C#Cc2ccc(=O)oc2-c2cc(OC)c(OC)c(OC)c2)cc1O
inactive: [1] 45.7% | [2] 71.3% | [3] 49.7% | [4] 28.6% | [5] 15.3% | [6] 48.4% | [7] 20.6% | [8] 42.6% | [9] 54.3% | [10] 69.4% | [11] 58.5% | [12] 16.8% | [13] 38.8% | [14] 59.9% | [15] 57.8% | [16] 69.7% | [17] 23.5% | [18] 47.6% | [19] 53% | [20] 33.9%

Cc1ccc(-c2nc(SCc3nc4cc(Cl)c(Cl)cc4[nH]3)[nH]c(=O)c2C#N)cc1
inactive: [1] 99.2% | [2] 103% | [3] 101% | [4] 91.9% | [5] 112% | [6] 104% | [7] 89.1% | [8] 93.1% | [9] 94.5% | [10] 107% | [11] 91.6% | [12] 93.4% | [13] 95.6% | [14] 97.9% | [15] 108% | [16] 91.6% | [17] 104% | [18] 97.5% | [19] 91.3% | [20] 91.2%

COC(=O)c1c2c(c(C)[n+]([O-])c1C)C(=O)C(NCc1ccc(OC)cc1)=CC2=O
inactive: [1] 27.5% | [2] 81.7% | [4] 47.7% | [5] 10.2% | [6] 36.9% | [9] 54.2% | [11] 43.9% | [12] 11.4% | [15] 47.3% | [16] 22.5% | [17] 66.6% | [18] 10.4% | [20] 13.3%
active: [3] 6.55% | [7] -5.69% | [8] 4.4% | [10] -45.2% | [13] -92.8% | [14] 5.7% | [19] -47.5%

O=C1Nc2ccccc2/C1=C/c1cccn1C(=O)c1ccc(Cl)s1
inactive: [1] 30.2% | [2] 61.7% | [3] 50.4% | [4] 52.3% | [5] 75.7% | [6] 70.2% | [7] 37.8% | [8] 23.4% | [9] 85.3% | [10] 68% | [11] 66.8% | [12] 36.8% | [13] 104% | [14] 50.9% | [15] 81.1% | [16] 39.4% | [17] 88.8% | [18] 62.4% | [19] 79.5% | [20] 82.2%

COc1ccc(-c2ccc(-c3ccc(C(=N)N)nc3)s2)cc1Cl
active: [4] -30.8% | [5] -80.3% | [7] -47.3% | [8] -32.3% | [9] -89.7% | [10] -56% | [11] -92.5% | [12] -29.8% | [14] -75.1% | [16] -62.8% | [17] -78.4% | [18] -90.6% | [20] -40.6%
inactive: [1] 41.2% | [2] 77.7% | [3] 15.7% | [6] 84.4% | [13] 74.1% | [15] 56.8% | [19] 93.5%

CCc1ccc(CCC(=O)Nc2ncc(Cc3cc(Cl)ccc3Cl)s2)o1
inactive: [1] 48.4% | [2] 42.8% | [3] 36.7% | [4] 29.9% | [5] 10.3% | [6] 51.6% | [8] 22.5% | [9] 30.5% | [11] 18.5% | [13] 43.5% | [14] 28.6% | [16] 60.9% | [19] 69.9%
active: [7] 3.35% | [10] 8.61% | [12] 9.71% | [15] -32.5% | [17] 6.84% | [18] -6.72% | [20] 6.6%

O=C(Oc1ccc(CCl)cc1)c1ccccc1
active: [1] -72.6% | [2] -97.8% | [3] -91.4% | [4] -79.2% | [5] -47.5% | [6] -89.7% | [7] -65.7% | [8] -68.7% | [9] -92.5% | [10] -72.9% | [11] -92.9% | [12] -37.5% | [13] -69.3% | [14] -82% | [15] -90.5% | [16] -79.3% | [17] -92.5% | [18] -87.6% | [19] -67.4% | [20] -82.7%

N#C/C(=C\C=C\c1ccc(-c2cc(Cl)ccc2Cl)o1)c1nc2ccccc2s1
inactive: [1] 83.7% | [2] 78.3% | [3] 95% | [4] 87.7% | [5] 103% | [6] 89.1% | [7] 94.4% | [8] 99.4% | [9] 102% | [10] 92.9% | [11] 112% | [12] 100% | [13] 95.4% | [14] 72% | [15] 99.3% | [16] 98.6% | [17] 96.5% | [18] 93.9% | [19] 95% | [20] 103%
